According to ChEMBL document CHEMBL4513216, “Probing the Open Global Health Chemical Diversity Library for Multistage-Active Starting Points for Next-Generation Antimalarials” (ACS Infect Dis, 2020):
Out of some 69,000 compounds screened, about 8,600 (12%) showed an effect of 50% or more. Only a selection was taken, and strong results are over-represented in it overall.

system: Plasmodium berghei; assay: Screen against P. berghei liver stage (PbLuc), transformed with Luciferase, at 10uM; format: functional, HepG2; conditions: tested at 10 uM

First: Cc1ccc(CN2CCC[C@]3(C(=O)O)CN(C)C[C@@H]3C2)s1
Second: Cc1ccc(CN2CCn3c(CNC(=O)c4cccn4C)cnc3C2)s1
The INHIBITION of the first is lower: 6.79% for the first, 54.7% for the second.

First: c1ccc2c(c1)cnn2CCCNC1CCOC2(CCOCC2)C1 (configuration not stated)
Second: Cn1cccc1C(=O)NCc1cn2c(n1)CN(CC1CCOCC1)CC2
The INHIBITION of the first is lower: -9.39% for the first, -4.88% for the second.

Going from `c1csc(N2CCCN(c3nccn4cnnc34)CC2)n1` to `O=C(CCN1CCCN(c2nccs2)CC1)Nc1ccccc1`, the INHIBITION rises from -27.8% to 15.2%.

Compared with `CN(CCOc1ccc(Cl)cc1)Cc1ccc(S(=O)(=O)N(C)C)o1`, `Cc1ccc(OCCN(C)Cc2ccc(S(=O)(=O)N(C)C)o2)cc1` is lower in INHIBITION: 51% for the first, 47.7% for the second.

Compared with `Cc1cc(C)cc(OCCN(C)Cc2ccc(S(=O)(=O)N(C)C)o2)c1`, `CCCc1n[nH]cc1C(=O)NCC1COc2cc(OC)ccc2C1` (configuration not stated) is lower in INHIBITION: 7.39% for the first, -3.83% for the second.

Compared with `CC(C)NC(=O)c1ccc2c(c1)C1(CCN(C(C)C)CC1)C(=O)N2`, `COc1ccc2c(ccn2CC(=O)Nc2n[nH]c(C(C)C)n2)c1` is higher in INHIBITION: -25.1% for the first, 35.7% for the second.

First: O=C(NCCNc1ncccn1)C1CCN(C(=O)N2CCCC2)CC1
Second: O=C(NCc1cn2c(n1)CN(Cc1nccs1)CC2)C1CCC1
The INHIBITION of the first is lower: -33.9% for the first, 11.4% for the second.

First: O=C1CC(c2ccc(O)cc2)c2c(n3ccsc3nc2=O)N1 (configuration not stated)
Second: O=c1[nH]c2cn(-c3ccc(Cl)cc3)c(=O)n2[nH]1
The INHIBITION of the first is higher: 2.66% for the first, -20.6% for the second.

First: C1CC(CO[C@@H]2CC[C@H]3[C@H]2OCCN3CC2CC2)CCO1
Second: C1CCC(CO[C@@H]2CC[C@H]3[C@H]2OCCN3CC2CCOCC2)C1
The INHIBITION of the first is lower: -11.6% for the first, 65.6% for the second.

Compared with `CO[C@@H]1CC[C@H]2[C@H]1OCCN2CC1CC1`, `CCO[C@@H]1CC[C@H]2[C@H]1OCCN2CC1CCC1` is higher in INHIBITION: 23.6% for the first, 54.7% for the second.

First: CCO[C@@H]1CC[C@H]2[C@H]1OCCN2CC1CCOCC1
Second: C1CC(CO[C@@H]2CC[C@H]3[C@H]2OCCN3CC2CCOCC2)CCO1
The INHIBITION of the first is higher: 27.6% for the first, 7.31% for the second.

Compared with `COc1ccccc1C(C)N(C)Cc1nc2c(cnn2C)c(=O)[nH]1` (configuration not stated), `COc1ccccc1C(=O)Nc1cc(CC(C)C)nn1C` is higher in INHIBITION: -75.245% for the first, 12.7% for the second.

First: CCc1nc2c(NCC3COc4c(cccc4OC)C3)ncnc2o1 (configuration not stated)
Second: CCc1nc2c(NCC3COc4cc(OC)ccc4C3)ncnc2o1 (configuration not stated)
The INHIBITION of the first is lower: 55.4% for the first, 67.7% for the second.

Going from `O=C(c1cncc(NCC2COc3ccccc3C2)n1)N1CCCC1` (configuration not stated) to `CN1CCN(S(=O)(=O)NCC2COc3ccccc3C2)CC1` (configuration not stated), the INHIBITION falls from 33.7% to -22.1%.

Compared with `COc1cccc2c1OCC(CNC(=O)Cc1c(C)nc(N)nc1C)C2` (configuration not stated), `COc1cccc2c1OCC(CNc1ccc(C)nn1)C2` (configuration not stated) is higher in INHIBITION: -13% for the first, 42.7% for the second.

Compared with `COc1ccc2c(c1)OCC(CNC(=O)NC(C)(C)C)C2` (configuration not stated), `CCc1nc2c(NCC3COc4ccccc4C3)ncnc2o1` (configuration not stated) is higher in INHIBITION: 31% for the first, 91.5% for the second.

Going from `Cc1nc(C2CCCN(C(=O)COCCc3ccccc3)C2)no1` (configuration not stated) to `O=C(CN1CC(c2nc(C3CC3)no2)C1)NCc1ccc(F)cc1`, the INHIBITION falls from 11.2% to -50.7%.

Compared with `CCCn1nccc1-c1cc(C2CCN(S(C)(=O)=O)CC2)nc(C)n1`, `Cc1nc(-c2ccccc2)cc(C2CCNCC2)n1` is higher in INHIBITION: -39.4% for the first, -25.3% for the second.

Compared with `COc1ccc2cnn(CC(=O)NCC3CCCO3)c(=O)c2c1OC` (configuration not stated), `Cc1ccc(CNC(=O)CN2CCCC(Cn3cncn3)C2)cc1` (configuration not stated) is lower in INHIBITION: 34.5% for the first, 31.8% for the second.

First: CCC(CC)CS(=O)(=O)NC(=O)C1CCC1
Second: CCC(C)CS(=O)(=O)NC(=O)C1CCC1 (configuration not stated)
The INHIBITION of the first is lower: 7.49% for the first, 62.3% for the second.

Going from `CCC(C)CS(=O)(=O)NC(=O)C1CC1` (configuration not stated) to `COCCN1CCn2cc(CNC(=O)C3CCC3)nc2C1`, the INHIBITION falls from 2.39% to -10.3%.

Compared with `CCCN1CCC(Cc2noc(-c3[nH]cnc3C)n2)CC1`, `CCOc1cc(C)nc(N2CCN(C(=O)c3cc(C)on3)CC2)n1` is higher in INHIBITION: -1.85% for the first, 19.4% for the second.

Compared with `Cc1ccc(N2CCCC3(COCCN(c4ccccn4)C3)C2)nn1` (configuration not stated), `O=C(c1cnccn1)N1CCCC2(CCN(c3ccccn3)C2)C1` (configuration not stated) is lower in INHIBITION: 17.2% for the first, -16.1% for the second.

Compared with `Cn1cc(CN2CCn3c(CNC(=O)c4cccn4C)cnc3C2)cn1`, `Cn1cc(CN2CCn3cc(CNC(=O)c4cccn4C)nc3C2)cn1` is higher in INHIBITION: 2.01% for the first, 62.6% for the second.

First: Cn1cccc1C(=O)NCc1cnc2n1CCN(CC1CC1)C2
Second: Cn1cccc1C(=O)NCc1cn2c(n1)CN(CC1CCOC1)CC2 (configuration not stated)
The INHIBITION of the first is lower: -13% for the first, 58.4% for the second.

Going from `Cn1cc(C(=O)NCc2cn3c(n2)CN(CC2CCOC2)CC3)cn1` (configuration not stated) to `Cn1cc(C(=O)NCc2cn3c(n2)CN(CC2CCOCC2)CC3)cn1`, the INHIBITION rises from -11.6% to 9.54%.

Compared with `O=C(CC1CC1)NCc1cn2c(n1)CN(Cc1cccc(F)c1)CC2`, `O=C(NCc1cn2c(n1)CN(Cc1cccc(F)c1)CC2)C1CCC1` is lower in INHIBITION: 50.9% for the first, -14.4% for the second.

First: Cn1cc(C(=O)NCc2cn3c(n2)CN(Cc2ccccn2)CC3)cn1
Second: Cn1cc(C(=O)NCc2cn3c(n2)CN(Cc2ccncc2)CC3)cn1
The INHIBITION of the first is higher: 53% for the first, -4.88% for the second.

`O=C(CC1CC1)NCc1cn2c(n1)CN(Cc1cccnc1)CC2` and `Cn1cc(CN2CCn3cc(CNC(=O)CC4CC4)nc3C2)cn1` are the same in INHIBITION: 33.4% for the first, 33.4% for the second.

First: Cn1cccc1C(=O)NCc1cn2c(n1)CN(Cc1ccccn1)CC2
Second: Cn1cccc1C(=O)NCc1cn2c(n1)CN(Cc1cccnc1)CC2
The INHIBITION of the first is lower: -37.6% for the first, 15.8% for the second.

Compared with `Cc1nc(C)n(C2CCCN(C(=O)c3ccc(F)c(F)c3)C2)n1` (configuration not stated), `O=C(c1cc(F)ccc1F)C1CCN(C(=O)c2cnccn2)CC1` is lower in INHIBITION: 6.333% for the first, 3.73% for the second.

Compared with `Cc1noc(-c2ccc(N3CCN(Cc4ncccc4C)CC3)nc2)n1`, `Cc1noc(C)c1CN1CCn2cc(CNc3ccccn3)nc2C1` is higher in INHIBITION: 17.1% for the first, 88.1% for the second.

Compared with `CN(CCc1noc(C2CC2)n1)C(=O)C1(N2CCCC2)CCCC1`, `O=C(NCc1cn2c(n1)CN(CC1CCOCC1)CC2)C1CCC1` is higher in INHIBITION: 10.7% for the first, 60.2% for the second.

Going from `COc1ccc(CNCc2c(C(C)C)nn(C)c2N(C)C)cn1` to `CC(C)n1cnnc1CN(C)C(=O)c1ccc[nH]1`, the INHIBITION falls from 19.2% to -5.19%.

First: CC(C)=CCCC1(C)CCC(=O)N(CCNc2nc(C)cc(=O)[nH]2)C1 (configuration not stated)
Second: CCOCCNC(=O)C1CCC(=O)N(CCc2ccc(Cl)cc2)C1 (configuration not stated)
The INHIBITION of the first is lower: 18.5% for the first, 42.5% for the second.

Compared with `N#CCCN(C(=O)CN1CCCC1c1cccs1)c1ccccc1F` (configuration not stated), `c1ccc(NCc2cn3c(n2)CN(Cc2cccs2)CC3)nc1` is higher in INHIBITION: 13.833% for the first, 26.5% for the second.

Compared with `O=C1Nc2ccccc2CN(CC=Cc2ccccc2)C12CCNC2` (configuration not stated), `O=C(NCC[S+]([O-])Cc1ccccc1)c1ccc2[nH]c(=O)[nH]c2c1` (configuration not stated) is lower in INHIBITION: 35.8% for the first, 35.2% for the second.

First: CCC(CC)NC(=O)Cn1cc(-c2ccccc2)cn1
Second: Cn1cc(C(=O)N2CC[C@@H]3[C@@H]2CCN3Cc2ccccc2)cn1
The INHIBITION of the first is higher: 48.4% for the first, 5.44% for the second.

Compared with `c1c(CN2CCOCC2)nc2n1CCN(C1CCOCC1)C2`, `c1c(CN2CCCC2)nc2n1CCN(C1CCOCC1)C2` is higher in INHIBITION: 27.5% for the first, 54.4% for the second.

First: Cn1cc(C(=O)NCc2cn3c(n2)CN(C2CCOCC2)CC3)cn1
Second: CCN1CCn2cc(CNC(=O)c3cnn(C)c3)nc2C1
The INHIBITION of the first is higher: 54.7% for the first, -18.4% for the second.

Compared with `CN1CCN(Cc2cn3c(n2)CN(C2CCOCC2)CC3)CC1`, `c1ccc(NCc2cn3c(n2)CN(Cc2ccoc2)CC3)nc1` is lower in INHIBITION: 11.6% for the first, -13.7% for the second.

First: CCNc1cc2c(nn1)CCN(C(=O)c1ccnc(C)n1)C2
Second: Cc1nc(Nc2ncccn2)cc(C2CCCN2C)n1 (configuration not stated)
The INHIBITION of the first is higher: 7.75% for the first, 0.301% for the second.

Going from `Cc1ccnc(NCC2(N(C)C)CCOCC2)n1` to `Cc1nc(Nc2ncccn2)cc(C2CCCN2C(C)C)n1` (configuration not stated), the INHIBITION rises from -24% to -0.902%.

Going from `O=C(c1cccnc1)N1CCc2ncnc(N3CCOCC3)c2CC1` to `CC(C(=O)N1CCCN(c2ncccc2C#N)CC1)n1cncn1` (configuration not stated), the INHIBITION falls from 41.6% to 11.4%.

First: CC(=O)N1CCn2cc(CNC(=O)c3cccn3C)nc2C1
Second: Cn1cccc1C(=O)NCc1cn2c(n1)CN(C(=O)c1ccsc1)CC2
The INHIBITION of the first is lower: 38.1% for the first, 61.1% for the second.

First: Cn1cccc1C(=O)NCc1cn2c(n1)CN(c1ncccn1)CC2
Second: Cc1nc(Nc2ccccn2)cc(C2CCCN2Cc2ncc[nH]2)n1 (configuration not stated)
The INHIBITION of the first is lower: -0.453% for the first, 50.1% for the second.

First: Cc1ccc2cc(C(=O)N3CCC(Nc4cccnn4)CC3)[nH]c2c1
Second: Cc1nc(Nc2ncccn2)cc(C2CCCN2Cc2ncc[nH]2)n1 (configuration not stated)
The INHIBITION of the first is higher: 21.6% for the first, 18.9% for the second.

Compared with `Cc1nn(C)c(Cl)c1C1CCCN1C(=O)c1ccoc1C` (configuration not stated), `Cc1cnc(C(=O)N2CC(=O)N(c3ccccc3Cl)CC2C)cn1` (configuration not stated) is higher in INHIBITION: -29.1% for the first, 17% for the second.

Going from `FC(F)(F)c1n[nH]c2c1CN(CCc1ccccn1)CC2` to `[O-][S+](CCN1CCc2[nH]nc(C(F)(F)F)c2C1)c1ccccc1` (configuration not stated), the INHIBITION falls from 50% to 36.3%.

First: FC(F)(F)c1n[nH]c2c1CN(Cc1cn3ccccc3n1)CC2
Second: O=C(CCN1CCc2[nH]nc(C(F)(F)F)c2C1)Nc1ccccc1
The INHIBITION of the first is lower: 49.1% for the first, 61.1% for the second.

Going from `CC(C(=O)Nc1ncccn1)N1CCc2[nH]nc(C(F)(F)F)c2C1` (configuration not stated) to `Cc1nc(Nc2ncccn2)cc(C2CCCN2CC(C)C)n1` (configuration not stated), the INHIBITION rises from -17.9% to 56.3%.

Going from `Cc1nc2n(n1)CC(NCc1nc(-c3ccccn3)no1)CC2` (configuration not stated) to `Cc1c[nH]nc1C1CCCN1Cc1ncc[nH]1` (configuration not stated), the INHIBITION falls from 0% to -12.3%.

First: c1cc(C2CCCN2CC2CC2)n[nH]1 (configuration not stated)
Second: c1cc(C2CCCN2CC2CCCCC2)n[nH]1 (configuration not stated)
The INHIBITION of the first is lower: -14.2% for the first, -12.3% for the second.

`CC(C)CN1CCCC1c1cc[nH]n1` (configuration not stated) was tested, and the INHIBITION was 52.7%.
